The whole screen tested about 330,000 compounds, of which about 1,400 (0.42%) were called active. For the sample, actives were picked, then their nearest neighbours and some compounds at random. Values without a mark were called inactive.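 How the source made its calls: active means plate passing quality check with inhibition over a set limit, or well fluorescence over plate mean plus 4 SD; inactive means the rest.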

As a reminder, the inhibition is the change of the read-out against control, counted positive when it falls.

The nature of the experiment: antifungal drug efflux pump blockers, triplex strains – S. cerevisiae, Nile Red, multiplex, primary screen (AID 485275).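 Further: Nile Red retained in pooled yeast measured as flow cytometry median fluorescence; 0% = buffer negative control and 100% = Enniatin B positive control; higher means more Nile Red kept so more efflux inhibition.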 Particulars: S. cerevisiae Candida pump triplex, at 10 µM, hits give high values.
Regarding `CSCCC(NC(=O)COc1ccccc1)C(=O)OCC(=O)c1cc2ccccc2o1` (centres undefined), the inhibition is -0.18%.

On to `CC1CC(=NNC(=O)C2COc3ccccc3O2)CC(C)(C)C1` (centres undefined), for which the inhibition was -0.31%.

As to `CC(=O)Nc1ccc(S(=O)(=O)NC(C)C(=O)OCCOc2ccc(F)cc2)cc1` (centres undefined), the inhibition was -0.06%.

On to `CC[C@]1(C(=O)OC)[C@H]2C(=O)N(Cc3ccccc3)C(=O)[C@H]2[C@H]2CN=C(SCc3ccc(Cl)cc3)N21`, for which the inhibition was 0.03%.

With `CSc1cccc(NC(=O)C2CCCN2S(=O)(=O)c2ccc3c(c2)CCC(=O)N3)c1` (centres undefined), the inhibition is 0.16%.

Regarding `Cc1ccc(CS(=O)(=O)CCC(=O)NCc2ccc(F)cc2)cc1`, the inhibition is 0.01%.

`Cc1ccc(NC(=O)COC(=O)C2C3CC4OC(=O)C2C4C3)cc1Cl` (centres undefined): the inhibition was 0.04%.

Take `Cn1nnnc1SCC(=O)Nc1ccccc1C(=O)NC1CC1`: the inhibition is 0%.

`C=CCC[C@@H](Cc1ccc(F)cc1)C(=O)OC[C@H](Cc1c[nH]c2ccccc12)NC(=O)[C@@H](CC=C)CC(=O)N(CCO)Cc1ccccc1`: the inhibition was 149% (active).

With `COc1ccc(C(=O)C2CCCN(Cc3cccn3-c3ccccn3)C2)c(C)c1` (centres undefined), the inhibition is 0.98% (active).

Regarding `Cc1ccc(C(=O)Nc2ccc(NC(=O)c3cccs3)cc2)c(C)c1`, the inhibition is 0.18%.

With `COCCOC1CCN(C(=O)c2ccc(OC)c(OC3CCN(C(C)C)CC3)c2)CC1`, the inhibition was -0.1%.

Turning to `O=C(CN(c1cccc(Cl)c1)S(=O)(=O)c1ccccc1)NN=C1CCCC1`, the inhibition is 0.07%.

As to `CCCCCCCCCCCCCCCC(=O)OC/C=C(C)/C=C/C=C(C)/C=C/C1=C(C)CCCC1(C)C`, the inhibition was 1.61% (active).

As for `CC(C)(C)OC(=O)N1CCC(C(=O)NNC(=O)c2ccc(Cl)cc2Cl)CC1`, the inhibition was -0.04%.

As to `Cc1oc2cc3oc(=O)ccc3cc2c1C`, the inhibition is 2.16% (active).

`Cc1ccc(Cn2c(C)nc3c(c2=O)c2nc4ccccc4nc2n3Cc2ccco2)cc1`: the inhibition is 0.94% (active).

In the case of `N#Cc1c(-c2ccccc2)nc(SCc2ccc([N+](=O)[O-])cc2)[nH]c1=O`, the inhibition is -0.1%.

`CC(=O)Nc1ccc(S(=O)(=O)N2CCC(C(=O)NC3CC3)CC2)cc1`: the inhibition was -0.06%.

`O=S(=O)(c1ccccc1)N1CCc2ccccc21`: the inhibition is 0.75% (active).

Regarding `COc1cccc(NC(=O)CN(C)C(=O)/C=C/c2cc(OC)ccc2OC)c1`, the inhibition is 15.2% (active).

For the molecule `Cc1cccc(NC(=O)COc2ccccc2C)n1`, the inhibition was 1.07% (active).

`C=CCC[C@H](Cc1ccc(F)cc1)C(=O)OC[C@@H](Cc1c[nH]c2ccccc12)NC(=O)[C@H](CC=C)CC(=O)N[C@H](CO)Cc1ccccc1`: the inhibition was -0.27%.

Consider `O=C(CSc1nnc(-c2cnccn2)n1Cc1ccco1)c1ccc(Cl)c(Cl)c1`, for which the inhibition was -0.1%.

Consider `COc1ccccc1NC(=O)[C@H](COCc1ccccc1)NC(=O)OC(C)(C)C`, for which the inhibition was -0.12%.

As to `C[n+]1ccc(/C=C/c2c[nH]c3ccccc23)cc1`, the inhibition is 2.57% (active).

As to `Cc1cc(C)cc(NC(=O)C(OC(=O)c2ccc(O)cc2)c2ccccc2)c1` (centres undefined), the inhibition is 0.91% (active).

Take `Cc1cc(C(=O)Nc2ccc(C)c(S(=O)(=O)N3CCOCC3)c2)c2ccccc2n1`: the inhibition was 1.11% (active).

Consider `Cc1cccc(NC(=O)COc2ccc(Br)cc2C)n1`, for which the inhibition is -0.04%.

Regarding `Cc1csc(NC(=O)c2ccc(C)s2)n1`, the inhibition was 0.06%.

In the case of `CCCc1ccc(OCC(O)CN2CCN(C(=O)OCC)CC2)cc1` (centres undefined), the inhibition was 0.15%.

With `COc1ccc(-n2nnc3c(=O)n(CC(=O)N4CCC(Cc5ccccc5)CC4)cnc32)cc1`, the inhibition was 0.1%.

On to `CC1CC(C)CN(CCCNC(=O)Cn2ncc3c([nH]c4ccccc43)c2=O)C1` (centres undefined), for which the inhibition was 0.29%.

For `Cc1c(CCOC(=O)CC23CC4CC(CC(C)(C4)C2)C3)sc[n+]1Cc1ccc([N+](=O)[O-])cc1`, the inhibition was 0.61% (active).

`CCN(C(=O)CSc1nnc(-c2ccc(OC(F)F)cc2)n1N)C1CCS(=O)(=O)C1` (centres undefined): the inhibition is 0.02%.

Take `C/C(N)=C(/C#N)C(=O)COC(=O)c1cc(-c2ccccc2)nc2ccc(Br)cc12`: the inhibition was 0.06%.

Regarding `CCOc1ccccc1C1CC(c2cccc(NS(C)(=O)=O)c2)=NN1C(=O)c1ccccc1` (centres undefined), the inhibition was -0.18%.

As for `COc1ccc(/C=C/C(=O)OCC(=O)Nc2cccc(Oc3ccccc3)c2)c(OC)c1`, the inhibition is -0.02%.

Take `COc1ccc(-c2sc3ccccc3c2-c2ccc(OCCN3CCOCC3)cc2)cc1`: the inhibition was 0.31%.

On to `COc1ccccc1-c1sc2ccccc2c1-c1ccc(Br)nc1`, for which the inhibition was -0.34%.

Turning to `Cc1nn(C)cc1C(=O)c1ccccc1`, the inhibition is -0.06%.

For the molecule `O=C(CNC(=O)c1ccc(-c2ccccc2)cc1)OCc1ccc(Cl)cc1`, the inhibition is 17.2% (active).

As to `CCn1c(=O)c(C(=O)NCc2ccc3c(c2)OCO3)c(O)c2ccccc21`, the inhibition was -0.11%.

In the case of `O=C(CN1C2CCC1CC(NC(=O)C1CC1)C2)NCc1ccccc1` (centres undefined), the inhibition was -0.03%.

Take `Cc1cc(C(=O)NC2CC(C)(C)Cc3c2cnn3-c2ccccc2)n[nH]1` (centres undefined): the inhibition is 0.03%.

Consider `O=c1[nH]c2ccccc2n2c(-c3ccccc3)nnc12`, for which the inhibition was 0.01%.

As to `Cc1ccc(C(=O)Nc2nc3ccc(Cl)cc3s2)o1`, the inhibition is -0.17%.

For the molecule `COc1cc(CNc2ncn[nH]2)ccc1OCc1ccccc1C`, the inhibition is 0.06%.

For the molecule `COC(=O)[C@]1(CC(C)C)N[C@H](c2ccc(SC3CCCCC3)cc2)[C@@H]2C(=O)N(C)C(=O)[C@@H]21`, the inhibition is -0.02%.

In the case of `CCOC(=O)c1[nH]ncc1CN1CCCC(C(=O)c2ccc(OC)cc2C)C1` (centres undefined), the inhibition is 0.25%.

As for `CC(C)Cn1c(N)c(C(=O)COC(=O)C2CCCN2C(=O)c2cccs2)c(=O)n(C)c1=O` (centres undefined), the inhibition is 0.07%.

`COCCNC(=O)c1ccc2c(c1)ncn2-c1ccc(C)c(Cl)c1`: the inhibition was 0.09%.

In the case of `COc1ccccc1/C=N/N1CCN(Cc2ccccc2Cl)CC1`, the inhibition is -0.11%.

Take `CCCn1nc(C(=O)NNC(=O)CCOc2ccccc2OCC)c2ccccc2c1=O`: the inhibition is -0.08%.

For `COc1cccc(CNS(=O)(=O)c2csc(C(N)=O)c2)c1`, the inhibition was -0.01%.

As to `CCC(Cc1ccccc1)NS(=O)(=O)c1ccc2c(c1)NC(=O)CS2` (centres undefined), the inhibition is -0.01%.

For the molecule `CCOC(=O)N1CCN(C(=O)C2CCN(S(C)(=O)=O)CC2)CC1`, the inhibition is -0.13%.

Consider `Cc1ccc(S(=O)(=O)N(Cc2ccc(Cl)cc2)c2ccccc2C(=O)NCc2cccnc2)cc1`, for which the inhibition is 0.08%.

With `Cc1ccc2[nH]c(=O)c(CN3CCCCC3)c(-c3ccccc3)c2c1`, the inhibition was 0.13%.

These data come from PubChem BioAssay AID485275 (NMMLSC, 2010).
